# Source: the supplement of paper PMC8728848
# The entries come from a sample that favours the strongest signals as a whole.
# B1: DCIR1 (Mus musculus), Q9QZ15 (protein)
# chain: MASEITYAEVKFKNESNSLHTYSESPAAPREKPIRDLRKPGSPSLLLTSLMLLLLLLAITFLVAFIIYFQKYSQLLEEKKAAKNIMHNELNCTKSVSPMEDKVWSCCPKDWRLFGSHCYLVPTVSSSASWNKSEENCSRMGAHLVVIQSQEEQDFITGILDTHAAYFIGLWDTGHRQWQWVDQTPYEESITFWHNGEPSSGNEKCATIIYRWKTGWGWNDISCSLKQKSVCQMKKINL
# Columns and labels:
# Assay in all cases: glycan array binding signal (z-score within array); higher = stronger binding
# Conditions in all cases: glycan notation: IUPAC condensed, linker removed
# [1] = molecular target: Fuc(a1-2)Gal(b1-3)GalNAc(a1-3)[Fuc(a1-2)]Gal(b1-4)GlcNAc
# Procedure, shortened: (§1)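 Columns mapping to the same glycan were averaged after glycan names were converted to IUPAC-condensed notation. The data come from 3228 arrays in the Consortium for Functional Glycomics database, limited to those with an available protein sequence. Binding is reported as a within-array Z-score averaged across arrays of one protein sequence and across linkers.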
# [2] = molecular target: Fuc(a1-2)Gal(b1-3)GalNAc(b1-3)Gal(a1-4)Gal(b1-4)Glc
# Procedure, shortened: as §1
# [3] = molecular target: Fuc(a1-2)Gal(b1-3)GlcNAc(b1-2)Man(a1-3)[Fuc(a1-2)Gal(b1-3)GlcNAc(b1-2)Man(a1-6)]Man(b1-4)GlcNAc(b1-4)[Fuc(a1-6)]GlcNAc
# Procedure, shortened: as §1
# [4] = molecular target: Fuc(a1-2)Gal(b1-4)GlcNAc(b1-6)GalNAc
# Procedure, shortened: as §1
# Fuc(a1-2)Gal6S(b1-4)Glc = molecular target: Fuc(a1-2)Gal6S(b1-4)Glc
# Procedure, shortened: as §1
# [5] = molecular target: Fuc(a1-2)[Gal(a1-3)]Gal(b1-4)GlcNAc(b1-3)GalNAc
# Procedure, shortened: as §1
# [6] = molecular target: Fuc(a1-3)[Gal(b1-4)]GlcNAc6S
# Procedure, shortened: as §1
# Fuc(a1-4)GlcNAc = molecular target: Fuc(a1-4)GlcNAc
# Procedure, shortened: as §1
# Gal(a1-3)Gal(b1-3)GlcNAc = molecular target: Gal(a1-3)Gal(b1-3)GlcNAc
# Procedure, shortened: as §1
# [7] = molecular target: Gal(a1-3)Gal(b1-4)[Fuc(a1-3)]GlcNAc
# Procedure, shortened: as §1
# [8] = molecular target: Gal(a1-3)Gal(b1-4)[Fuc(a1-3)]GlcNAc(b1-2)Man(a1-3)[Gal(a1-3)Gal(b1-4)[Fuc(a1-3)]GlcNAc(b1-2)Man(a1-6)]Man(b1-4)GlcNAc(b1-4)GlcNAc
# Procedure, shortened: as §1
# [9] = molecular target: Gal(a1-3)[Gal(a1-4)]Gal(b1-4)GlcNAc
# Procedure, shortened: as §1
# Gal(a1-4)Gal(b1-4)Glc = molecular target: Gal(a1-4)Gal(b1-4)Glc
# Procedure, shortened: as §1
# Gal(b1-3)Gal = molecular target: Gal(b1-3)Gal
# Procedure, shortened: as §1
# [10] = molecular target: Gal(b1-3)GalNAc(b1-3)Gal(a1-4)Gal(b1-4)Glc
# Procedure, shortened: as §1
# [11] = molecular target: Gal(b1-3)GalNAc(b1-4)[Neu5Ac(a2-3)]Gal(b1-4)Glc
# Procedure, shortened: as §1
# [12] = molecular target: Gal(b1-3)GlcNAc(b1-3)GalNAc
# Procedure, shortened: as §1
# [13] = molecular target: Gal(b1-3)[Neu5Ac(a2-6)]GalNAc
# Procedure, shortened: as §1
# [14] = molecular target: Gal(b1-3)[Neu5Ac(a2-6)]GlcNAc(b1-4)Gal(b1-4)Glc
# Procedure, shortened: as §1
# [15] = molecular target: Gal(b1-3)[Neu5Ac(b2-6)]GalNAc
# Procedure, shortened: as §1
# [16] = molecular target: Gal(b1-4)GlcNAc(b1-2)Man(a1-3)[Gal(b1-4)GlcNAc(b1-2)Man(a1-6)]Man(b1-4)GlcNAc(b1-4)GlcNAc
# Procedure, shortened: as §1
# [17] = molecular target: Gal(b1-4)GlcNAc(b1-2)Man(a1-6)[GlcNAc(b1-2)Man(a1-3)]Man(b1-4)GlcNAc(b1-4)GlcNAc
# Procedure, shortened: as §1
# [18] = molecular target: Gal(b1-4)GlcNAc(b1-3)Gal(b1-4)GlcNAc(b1-3)Gal(b1-4)GlcNAc(b1-3)Gal(b1-4)GlcNAc(b1-3)Gal(b1-4)GlcNAc(b1-3)Gal(b1-4)GlcNAc(b1-2)Man(a1-3)[Gal(b1-4)GlcNAc(b1-3)Gal(b1-4)GlcNAc(b1-3)Gal(b1-4)GlcNAc(b1-3)Gal(b1-4)GlcNAc(b1-3)Gal(b1-4)GlcNAc(b1-3)Gal(b1-4)GlcNAc(b1-2)Man(a1-6)]Man(b1-4)GlcNAc(b1-4)GlcNAc
# Procedure, shortened: as §1
# [19] = molecular target: Gal(b1-4)GlcNAc(b1-3)[Gal(b1-4)GlcNAc(b1-6)]Gal(b1-4)GlcNAc
# Procedure, shortened: as §1
# [20] = molecular target: Gal(b1-4)GlcNAc(b1-6)GalNAc
# Procedure, shortened: as §1
# Gal(b1-6)Gal = molecular target: Gal(b1-6)Gal
# Procedure, shortened: as §1
# [21] = molecular target: Gal3S(b1-3)[Fuc(a1-4)]GlcNAc
# Procedure, shortened: as §1
# Gal3S4S(b1-4)GlcNAc = molecular target: Gal3S4S(b1-4)GlcNAc
# Procedure, shortened: as §1
# Gal3S6S(b1-4)GlcNAc = molecular target: Gal3S6S(b1-4)GlcNAc
# Procedure, shortened: as §1
# Gal6P(b1-4)GlcNAc = molecular target: Gal6P(b1-4)GlcNAc
# Procedure, shortened: as §1
binder,measurement,setting,value
B1,glycan array binding signal (z-score),[1],0.031
same,glycan array binding signal (z-score),[2],3.31
same,glycan array binding signal (z-score),[3],3.05
same,glycan array binding signal (z-score),[4],3.97
same,glycan array binding signal (z-score),Fuc(a1-2)Gal6S(b1-4)Glc,1.87
same,glycan array binding signal (z-score),[5],-0.604
same,glycan array binding signal (z-score),[6],1.43
same,glycan array binding signal (z-score),Fuc(a1-4)GlcNAc,-0.807
same,glycan array binding signal (z-score),Gal(a1-3)Gal(b1-3)GlcNAc,7.14
same,glycan array binding signal (z-score),[7],-0.171
same,glycan array binding signal (z-score),[8],2.31
same,glycan array binding signal (z-score),[9],3.21
same,glycan array binding signal (z-score),Gal(a1-4)Gal(b1-4)Glc,0.74
same,glycan array binding signal (z-score),Gal(b1-3)Gal,-0.894
same,glycan array binding signal (z-score),[10],0.592
same,glycan array binding signal (z-score),[11],2.65
same,glycan array binding signal (z-score),[12],-0.841
same,glycan array binding signal (z-score),[13],-0.767
same,glycan array binding signal (z-score),[14],3.38
same,glycan array binding signal (z-score),[15],-0.696
same,glycan array binding signal (z-score),[16],-0.217
same,glycan array binding signal (z-score),[17],0.904
same,glycan array binding signal (z-score),[18],-0.907
same,glycan array binding signal (z-score),[19],-0.693
same,glycan array binding signal (z-score),[20],1.01
same,glycan array binding signal (z-score),Gal(b1-6)Gal,-0.786
same,glycan array binding signal (z-score),[21],-0.369
same,glycan array binding signal (z-score),Gal3S4S(b1-4)GlcNAc,-0.376
same,glycan array binding signal (z-score),Gal3S6S(b1-4)GlcNAc,0.218
same,glycan array binding signal (z-score),Gal6P(b1-4)GlcNAc,-0.489
